# Bioassay records (PubChem)
# Efflux pump inh: inhibitors of Candida efflux pumps in yeast, primary screen, S. cerevisiae, Nile Red, multiplex | inhibition, % at 10 µM | S. cerevisiae Candida pump triplex | 0.44% of 330,000 active;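 active = plate passing quality check with inhibition over a set limit, or well fluorescence over plate mean plus 4 SD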;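 also: Nile Red retained in pooled yeast measured as flow cytometry median fluorescence; 0% = buffer negative control and 100% = Enniatin B positive control; higher means more Nile Red kept so more efflux inhibition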
# VLA-4 inh: inhibition in human VLA-4 binding assay, primary screen, VLA-4 allosteric modulator project, MLPCN library, flow cytometry, VLA-4 expressing cells. Integrin alpha-4 (Homo sapiens), P13612. ligand binding flow cytometry. inhibition, % (about 7 µM as worked out from the volumes in the protocol). 0.2% of 330,000 active; in the data active = inhibition above about 50%
# ALR inh: inhibitors of human ALR sulfhydryl oxidase, primary screen, biochemical, H2O2 detection, HRP-luminol luminescence, single point; FAD-linked sulfhydryl oxidase ALR (Homo sapiens), P55789; purified ALR, DTT oxidation; inhibition, % (no concentration beside the values); 3.8% of 290,000 active; AID 485317, 2010;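 active = mean replicate inhibition above about 79%, with every replicate also reaching it, limit read from the data; inconclusive = only one of the two criteria met; inactive = mean below limit and not every replicate reaching it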
# Target sequence (P55789 whole entry, looked up): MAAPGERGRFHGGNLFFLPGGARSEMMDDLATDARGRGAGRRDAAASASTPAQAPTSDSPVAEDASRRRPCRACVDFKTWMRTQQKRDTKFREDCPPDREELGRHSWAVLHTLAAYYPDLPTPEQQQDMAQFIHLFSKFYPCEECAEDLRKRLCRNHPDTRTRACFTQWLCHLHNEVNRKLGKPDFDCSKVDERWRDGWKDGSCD
# A1 inh: caspase 3/7 activation in MEF A1-2A-BIM cells, primary screen, A1 inhibitor project, cell-based, luminescence, HTS | Caspase-Glo 3/7 luminescence, 3 h; percent of clofoctol response, vehicle zero | caspase activation, % (test concentration not listed) | 0.066% of 330,000 active;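 active = over half of replicate activation scores above 10%, or exactly half above 10 with the replicate mean above 10; inconclusive = replicate mean below 10 yet half the replicates above 10; inactive = over half of replicates below 10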
# AHR activator: AHR activators, primary screen, cell-based, luminescence, luciferase reporter, human. 2.5% of 320,000 active. AHR-responsive luciferase reporter cells. activation, % at 5 µM. Aryl hydrocarbon receptor (Homo sapiens), P35869. AID 2796, 2010; in the data active = activation above about 47%;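 also: 0% = vehicle wells and 100% = reference agonist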
# SUMO Mot1 rescue: yeast Mot1-301 growth rescue at high temperature, primary screen, SUMOylation pathway inhibitor project, S. cerevisiae, ATP luminescence, 38.5C | S. cerevisiae Mot1-301 growth rescue; percent above DMSO median, 100 means doubled | growth rescue, % at 18.8 µM | 1% of 320,000 active;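 active = every valid replicate shows activation above 250% relative to neutral control wells; inactive = the rest, any valid replicate at or below 250%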;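 also: OY570 slx delta 5 strain wells were the positive control but not used for scaling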
# * hit, by the source's call; i = inactive; u = inconclusive; x = not tested or not shown. Hits are enriched below; roughly 7.2% of the tested compounds scored in any of these assays.
SMILES,Efflux pump inh,VLA-4 inh,ALR inh,A1 inh,AHR activator,SUMO Mot1 rescue
CCOc1cc(/C=N/Nc2nnc(C)n2N)ccc1O,0,-9,99*,1,13,-1
CS(=O)(=O)N1CCC(C(=O)N2CCN(c3ccc(F)cc3)CC2)CC1,0,7,17,0,0,2
O=C(Nc1ccc(Cl)c(-c2nc3ccccc3[nH]2)c1)c1cccnc1,0,-2,11,0,52*,-6
COc1ccc(CCNC(=O)[C@H](C)NC(=O)[C@@H]2CSC3c4ccccc4C(=O)N32)cc1 (stereo not given in full),0,13,-2,0,0,10
Oc1ccc(/C=N/Nc2ccc(C(F)(F)F)cn2)c(O)c1,0,5,22,0,11,331
COc1ccc(-c2nc(N/N=C(\C)c3ccc(O)cc3)c3ccccc3n2)cc1,0,-8,2,-1,49*,8
O=C(CN1C(=O)CCC1=O)NNc1ccc2ccccc2c1,0,12,98*,1,35,201
Cc1csc(=O)n1CC(=O)OCC(=O)Nc1cc(S(=O)(=O)N2CCOCC2)ccc1Cl,0,0,-9,0,-1,-8
Cc1ccc(CN2CCC(n3nccc3NC(=O)C3CCOC3)CC2)cc1 (stereo not given),0,5,-5,1,-1,56
O=C(CSc1ncc(-c2ccc(F)cc2)[nH]1)Nc1cccc(O)c1,0,6,99*,0,3,-19
c1ccc2c(c1)oc1c(N3CCOCC3)ncnc12,0,5,-7,0,73*,-25
CN(C)/C=C1/N=C(c2ccccc2)OC1=O,0,5,-7,0,-6,88
Cc1cccc(-c2nc(Nc3cccc(O)c3)c3ccccc3n2)c1,0,4,19,0,68*,60
O=C(COC(=O)CNS(=O)(=O)c1ccc(Br)cc1Cl)Nc1ccc(N2CCOCC2)cc1,0,-1,99*,0,2,28
CC1(C)CC(=O)C(C=Nc2cc(C(=O)c3ccccc3)ccc2N)=C(O)C1,0,-20,-7,1,8,35
Cc1nn(-c2ccccc2)c(C)c1/C=N/n1c(-c2ccc(Cl)cc2)n[nH]c1=S,0,10,-1,1,5,10
O=C(O)c1ccc(N2N=C(c3ccccc3)CC2c2ccccc2)cc1 (stereo not given),0,15,92*,0,1,10
CCCCNC(=O)c1cccc(C(=O)NCCCC)c1,0,17,-3,0,4,6
CC(C)(C)c1nc(SCC(=O)Nc2nc3c(s2)CCCC3)c2ccccc2n1,0,11,-37,1,-1,11
CC(C)(C)c1ccc(C(=O)N2CCN(c3ccc(N4CCOCC4)nn3)CC2)cc1,0,-4,x,1,1,x
CC/C(=N\Nc1ccnc2cc(Cl)ccc12)c1ccc(O)cc1,0,-12,96*,0,34,-9
Cc1cccc(-n2c(-c3ccco3)n[nH]c2=S)c1,0,17,86*,1,2,-8
Cc1ccc(N=c2sc(C)c(C)n2C)cc1,0,0,99*,-3,77*,4
O=C(NCc1nc2ccccc2[nH]1)C1=C[C@@H](c2ccccc2)C[C@@H](OCCCCO)O1,0,23,-18,1,57*,154
COc1ccc(N2CCN(C(CNC(=O)CC(C)(C)C)c3ccc4c(c3)OCO4)CC2)cc1 (stereo not given),0,4,82*,0,2,-18
SMILES,Efflux pump inh,VLA-4 inh,ALR inh,A1 inh,AHR activator,SUMO Mot1 rescue
COc1cccc(C=O)c1OCCCOc1cccc2cccnc12,1,2,97*,0,10,142
Oc1ccc(Nc2nc3ccccc3nc2Nc2ccc(O)cc2)cc1,0,-26,96*,2,-15,4
O=C1CN(C(=O)CSc2nncs2)c2ccccc2N1,0,-4,x,0,0,58
Cc1ccc(CNC(=O)CCc2nnc(Cc3ccc(-c4ccccc4)cc3)o2)o1,0,16,97*,0,2,217
O=C(NCCCn1ccnc1)c1ccccc1Br,0,-5,x,0,4,-14
COc1ccc(CNC(=O)[C@@H](C)NC(=O)C2CCN(C(=O)[C@@H](N)CCSC)CC2)cc1,0,-45,-15,0,0,612*
CC(C)(C)OC(=O)NCCc1nnc(SCC(=O)Nc2cccc(Cl)c2)o1,0,7,0,0,0,-15
S=C(NCc1cccnc1)Nc1ccc(Cl)cc1,0,10,-7,-1,0,4
COc1ccc(NC(=O)C(=O)NCCCO)cc1Cl,0,12,-1,-1,62*,-1
CS(=O)(=O)N1CCc2cc(C(=O)Nc3ccccc3Cl)ccc21,0,-18,2,-1,7,-10
Clc1cccc(Nc2nc(-c3ccncc3)nc3ccccc23)c1,0,9,-11,0,5,-21
CCc1ccc(-c2nc(CS(=O)CC(=O)NCCCN3CCOCC3)c(C)o2)cc1 (stereo not given),0,1,100*,-1,11,2
COc1ccc(-c2[nH]ncc2CNC(C)c2cn(C)nc2C)c(F)c1 (stereo not given),0,40,-3,0,1,9
O=C(O)COCC(=O)Nc1ccc(-n2cnnn2)cc1,0,-1,-5,0,1,-27
CCN(CC)c1ccc2c(C)c(-c3ccc(N)cc3)c(=O)oc2c1,0,14,87*,0,4,96
Cc1c(N=C2NN=C(c3ccc(Cl)cc3)CS2)c(=O)n(-c2ccccc2)n1C,0,7,97*,1,4,-9
Clc1ccc(-c2nc3ncccn3c2Nc2ccc3c(c2)OCCO3)cc1,0,4,-10,0,6,-17
O=C(CCSCCc1ccccn1)Nc1c(F)c(F)c(F)c(F)c1F,2,3,0,0,2,19
Cc1ccc(NC(=O)CSc2nc(=O)cc(N)n2CCc2ccccc2)cc1,0,-4,99*,0,19,7
COc1cccc(Nc2nc(-c3ccc4c(c3)OCCO4)cs2)c1,0,2,-3,-5,72*,6
CC(=O)c1cccc(NC(=O)/C(=C\c2cccnc2)NC(=O)c2ccco2)c1,0,8,15,-1,6,-20
CN1C(=O)CC(N2CCN(c3ccccc3)CC2)C1=O (stereo not given),0,10,94*,0,1,6
